High-throughput results (PubChem BioAssay)
POLI inh: qHTS for Inhibitors of Polymerase Iota; Pol iota fluorescent replication assay, 10 min; Potency, µM (highest dose often 115 µM), for inactives: at the highest dose activity, negative = inhibition, actives largely listed as inhibitors; 390,000 compounds, 1% hits; AID 588590, 2011; further: potency means the concentration at half of the fitted maximal effect
Target sequence (Q9UNA4 whole entry, looked up): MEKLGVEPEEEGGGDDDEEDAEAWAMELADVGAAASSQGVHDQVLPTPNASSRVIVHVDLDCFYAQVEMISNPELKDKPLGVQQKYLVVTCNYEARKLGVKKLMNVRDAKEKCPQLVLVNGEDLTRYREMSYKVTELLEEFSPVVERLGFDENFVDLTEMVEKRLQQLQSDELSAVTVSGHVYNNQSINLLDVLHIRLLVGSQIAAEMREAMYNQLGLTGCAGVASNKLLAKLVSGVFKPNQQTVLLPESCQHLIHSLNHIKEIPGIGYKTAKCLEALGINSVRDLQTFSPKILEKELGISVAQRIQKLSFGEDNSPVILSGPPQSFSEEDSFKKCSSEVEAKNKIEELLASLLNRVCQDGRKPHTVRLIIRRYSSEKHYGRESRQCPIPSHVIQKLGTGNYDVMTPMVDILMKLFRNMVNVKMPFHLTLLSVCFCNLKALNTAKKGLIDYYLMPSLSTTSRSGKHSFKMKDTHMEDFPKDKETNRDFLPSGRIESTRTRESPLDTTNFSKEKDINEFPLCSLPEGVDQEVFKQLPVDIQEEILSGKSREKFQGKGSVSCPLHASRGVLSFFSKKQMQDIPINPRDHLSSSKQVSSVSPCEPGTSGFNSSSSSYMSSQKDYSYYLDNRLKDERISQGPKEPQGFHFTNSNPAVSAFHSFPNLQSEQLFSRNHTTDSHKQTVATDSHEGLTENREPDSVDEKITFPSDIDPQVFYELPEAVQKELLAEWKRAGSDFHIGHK
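Pol iota at 10 nM preincubated 15 min with compounds at room temperature; reaction started with fluorescent substrate, 50 nM final. Fluorescence read kinetically at 0 and 10 min; buffer-only wells as negative control.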
POLK inh: qHTS for Inhibitors of Polymerase Kappa | DNA polymerase kappa (Homo sapiens), Q9UBT6 | purified Pol kappa, fluorescent DNA synthesis assay, 10 min | Potency, µM (highest dose often 107 µM), inactives show at the top dose activity, negative = inhibition, hits mostly inhibitors | 400,000 compounds, 0.53% hits | AID 588579, 2011; further: potency means the concentration at half of the fitted maximal effect; on the % scale 0 is the no-effect control and ±100 the full control effect
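Enzyme at 10 nM met test compounds for 15 min at room temperature. Substrate addition (50 nM final) began the reaction, which was monitored by fluorescence at 0 and 10 min.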
POLB inh: qHTS Assay for Inhibitors of DNA Polymerase Beta; Pol beta primer extension/strand displacement, fluorescence kinetic; Potency, µM (doses to about 114 µM), inactives show at the highest dose activity change, negative = inhibition, usual class: inhibitors; 340,000 compounds, 1.3% hits; AID 485314, 2010; further: potency means the concentration at half of the fitted maximal effect; on the % scale 0 is the no-effect control and ±100 the full control effect
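Kinetic readout of DNA synthesis with strand displacement by Pol beta. Compound and 10 nM enzyme sit 15 min at room temperature; 50 nM substrate starts the reaction, read immediately and at 10 min.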
12-LOX inh: Primary qHTS assay for inhibitors of human arachidonate 12S-lipoxygenase (ALOX12): Round 2 | Potency, µM (top dose mostly 108 µM), without a hit: top-dose activity change, negative = inhibition, actives largely listed as inhibitors | Polyunsaturated fatty acid lipoxygenase ALOX12 (Homo sapiens), P18054 | purified 12hLO, xylenol orange hydroperoxide absorbance | 580,000 compounds, 1.1% hits; further: potency means the concentration at half of the fitted maximal effect; on the % scale 0 is the no-effect control and ±100 the full control effect
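Hydroperoxide product was detected by ferrous iron/xylenol orange as the 573 to 405 nm absorbance ratio. Arachidonic acid at 40 uM (final) was turned over for 30 min at room temperature by 150 nM human 12hLO, pH 7.0 Hepes buffer, after 15 min compound preincubation.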
PI5P4K alpha inh: qHTS for Inhibitors of phosphatidylinositol 5-phosphate 4-kinase (PI5P4K); Phosphatidylinositol 5-phosphate 4-kinase type-2 alpha (Homo sapiens), P48426; 330,000 compounds, 1.2% hits; PI5P4Kalpha enzyme, ADP-Glo luminescence, 60 min; hits give low values; max response, %; active means max response of -50% or lower; inconclusive means between -30% and -50%; inactive means -30% or higher; further: value at the top dose of about 77 µM; on the % scale 0 is the no-effect control and ±100 the full control effect
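PI5P4Kalpha ADP-Glo assay; 5 microM ATP final; 60 min RT reaction; HEPES pH 7.4/EGTA/CHAPS, 5% DMSO; controls lacking substrate or enzyme; luminescent end-point.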
POLH inh: qHTS for Inhibitors of Polymerase Eta. recombinant Pol eta, fluorescent DNA replication assay. 390,000 compounds, 1.2% hits. AID 588591, 2011. DNA polymerase eta (Homo sapiens), Q9Y253. Potency, µM (doses to about 114 µM), without a hit: top-dose activity change, negative = inhibition, hits mostly inhibitors; further: potency means the concentration at half of the fitted maximal effect; on the % scale 0 is the no-effect control and ±100 the full control effect
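Pol eta (10 nM) was preincubated with compounds for 15 min at room temperature, after which fluorescent replication substrate (50 nM final) was added to start the reaction. Fluorescence was read kinetically at 0 and 10 min.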
ADP-Glo interf: qHTS for Inhibitors of PI5P4K: ADP-Glo counter assay; shares compounds with PI5P4K alpha inh; ADP-Glo detection counter-screen, luciferase luminescence, no enzyme; Potency, µM (doses to about 76.9 µM), inactives show top-dose activity change, negative = inhibition, hits mostly inhibitors; 1,100 tested, under 10 active; AID 743285, 2014
* = called active by the depositor; ? = inconclusive; / = no result given; [ ] = another dose, or the depositor's remark. A selection: hits, their analogues and other compounds. The true share with any hit is near 2.9%. Unless noted, the call rests on the fitted dose curve; in most records, active means well fitted curve in the direction sought with a large enough effect; inconclusive means small, poorly fitted or top-dose-only effect, or another doubt; inactive means no such curve, though single readings can be large; an effect the other way counts as inactive or inconclusive.

SMILES | POLI inh | POLK inh | POLB inh | 12-LOX inh | PI5P4K alpha inh | POLH inh | ADP-Glo interf
COc1ccc(-c2c(C(F)(F)F)oc3cc(OCC#N)ccc3c2=O)cc1OC | / | / | / | -8% | / | / | /
CN1CCN(C(c2ccc(Br)cc2)c2cc(Cl)c3cccnc3c2O)CC1 (centres undefined) | 43% | -5% | 13% | 10µM* | -84* | -25% | -7%
CC(=O)Nc1ccc(NC(=O)COC(=O)Cc2cccc3ccccc23)cc1 | / | / | / | 0% | / | / | /
CCOc1ccc(C(Nc2cccnc2)c2cc(Cl)c3cccnc3c2O)cc1 (centres undefined) | 48% | -9% | 6% | 10µM* | -68* | ? | 0%
Cc1ccc2nc(NC(=O)C3CCN(S(=O)(=O)c4cc([N+](=O)[O-])ccc4Cl)CC3)sc2c1 | 45µM* | ? | 14µM* | ? | -53* | ? | 2%
COc1ccc(CNC(=O)CCCn2nc(C)c([N+](=O)[O-])c2C)cc1OC | 12% | 4% | 1% | -3% | ? | -3% | -4%
CC1(/[N+]([O-])=C/c2ccco2)CCCCC1=O (centres undefined) | / | / | / | 8% | / | / | /
CCC(C)NC(=O)CN1C(=O)N(c2cccc(SC)c2)S(=O)(=O)c2ccccc21 (centres undefined) | / | / | / | -25% | / | / | /
CN(c1cccc(NC(=O)c2ccc(N(C)S(=O)(=O)c3ccccc3)cc2)c1)S(C)(=O)=O | ? | -3% | 17% | -1% | -56* | -17% | -4%
COc1cc(Br)cc(CNc2ccc(F)c([N+](=O)[O-])c2)c1O | 15% | -7% | -1% | ? | -28 | -16% | 0%
Cc1ccc(-c2cc3c(n2-c2ccc(C(=O)O)cc2)CCCC3=O)cc1 | -2% | -6% | 42% | -30% | -78* | ? | -6%
O=C(NCc1cc([N+](=O)[O-])ccc1O)c1cccc(NS(=O)(=O)c2ccccc2)c1 | 17% | 1% | 3% | / | -66* | -17% | 2%
COc1ccc(-c2cc(C(F)F)n3ncc(C(=O)n4ccnc4C)c3n2)cc1 | -22% | -3% | -29% | -2% | -26 | -18% | 3%
CC(C)c1ccc(CNc2nc(NCC3CC3)nc3ccsc23)cc1 | / | / | / | 50µM* | / | / | -4%
COc1ccc(S(=O)(=O)CCC(=O)NCc2ccc(C)o2)cc1 | 7% | -4% | 26% | 134% | -22 | -3% | /
Cc1ccc(/C=C2\NC(=S)NC2=O)cc1[N+](=O)[O-] | 40% | -9% | 0% | -10% | 2 | -26% | /
C[C@H](CO)N1C[C@H](C)[C@@H](CN(C)S(=O)(=O)c2ccc3c(c2)OCCCO3)OCc2cnnn2CCCC1=O | / | / | / | -2% | -61* | -2% | -3%
CN(C)CCN(C(=O)c1ccc2c(c1)OCCO2)c1nc2ccc(Cl)cc2s1 | 27% | -8% | ? | 69% | 1 | -17% | /
COc1ccc(CCN(Cc2ccccc2F)CC2(O)CCCNC2)cc1 (centres undefined) | / | / | / | 16% | / | / | /
Cc1ccc(CNC(=O)COc2ccc(C)nc2[N+](=O)[O-])cc1 | 12% | -7% | 8% | -4% | 0 | -18% | /
Cc1ccc(N2NC3(CCN(C(N)=O)CC3)NC2=O)cc1 | 49% | -5% | 14% | ? | 0 | -6% | /
Cc1coc2cc3o/c(=N/O)c4c(c3cc12)CCCC4 | / | / | / | -17% | / | / | /
Cc1cc(C)c2c(N)c(C(=O)Nc3c(C)n(C)n(-c4ccccc4)c3=O)sc2n1 | 16% | -6% | 15% | -7% | 0 | 2% | 0%
Cc1nc2c(nnn2Cc2ccccc2)c(=O)[nH]1 | -10% | -26% | 0% | ? | -88* | 0% | 2%
CC(C(=O)Nc1cc([N+](=O)[O-])ccc1Cl)N1CCN(c2ccc(O)cc2)CC1 (centres undefined) | ? | ? | ? | ? | -66* | ? | 3%
SMILES | POLI inh | POLK inh | POLB inh | 12-LOX inh | PI5P4K alpha inh | POLH inh | ADP-Glo interf
CCOc1ccc(OCc2ccc(C(=O)N3CCOCC3)cc2)cc1 | -2% | -5% | 1% | -27% | -54* | -16% | -5%
O=c1[nH]c(N2CCOCC2)cc2ccccc12 | ? | -32% | / | 0% | -3 | -9% | -5%
CC(C)C(=O)N1CCN(c2ccccc2NC(=O)c2ccco2)CC1 | ? | ? | 2% | 13% | -59* | -99% | 2%
COc1ccc(-c2nc(=S)[nH][nH]2)cc1OC | 2% | -7% | 39% | ? | ? | -8% | /
O=C(COc1ccc2ccccc2c1)Nc1cccc(C(=O)Nc2ccccc2C(=O)O)c1 | -6% | -7% | 10% | ? | -74* | 28µM* | 1%
Cc1ccc(NC(=O)c2cc3c(s2)CCCCC3)cc1 | / | / | / | 17% | / | / | /
Cc1ccc(Nc2nc(C)c3c(n2)CC(C)CC3=O)c(C)c1 (centres undefined) | 15% | -6% | -2% | 0% | 3 | -4% | 3%
Cc1cccc(NC(=O)Cc2c(C)nc3nc(-c4cccs4)nn3c2C)c1 | / | / | / | -6% | / | / | /
O=C(c1cc2ccccc2cc1O)N1CCN(S(=O)(=O)c2ccc(Cl)cc2)CC1 | / | / | / | -26% | / | / | /
NC(=O)CN1C(=O)C2(CC(=O)Nc3c2cnn3Cc2ccccc2Cl)c2ccccc21 (centres undefined) | / | / | / | 1% | / | / | /
CCN(CC)CCC(c1ccc2c(c1)OCO2)c1c(OC)cc(OC)c2ccc(=O)oc12 (centres undefined) | -9% | 23% | 1% | -2% | 0 | -10% | /
CC(C)(C)C1=Nn2c(nnc2-c2n[nH]c3c2CCC3)SC1 | 6% | -1% | 9% | ? | -61* | -5% | 1%
Clc1cccc(Cl)c1CNc1ccc(N2CCCC2)cc1 | 95% | -12% | 1% | ? | -51* | -6% | -13%
CC(CNC(=O)/C=C/c1ccc(C(C)(C)C)cc1)NC(=O)/C=C/c1ccc(C(C)(C)C)cc1 (centres undefined) | / | / | / | 9% | / | / | /
Cc1nc(-c2cccc(C(F)(F)F)c2)sc1C(=O)O | 84% | -4% | 43% | 3% | -50* | -10% | 2%
CCOC(=O)C1CCN(C(=O)COC(=O)c2cc([N+](=O)[O-])ccc2N2CCOCC2)CC1 | 26% | -2% | / | 9% | -5 | -13% | /
O=C(O)CC1S/C(=N/N=C/c2ccc(-c3ccc(Cl)c([N+](=O)[O-])c3)o2)NC1=O (centres undefined) | ? | -15% | ? | -22% | -19 | -33% | /
O=C(COc1ccc(/C=N/NC(=O)c2ccccc2Br)cc1)Nc1ccccc1 | 36% | 5% | ? | ? | 5 | -12% | /
